Results filed as inconclusive are left out. Activity calls are given as the source filed them. Calls come from the whole dose curve; as a rule, active = well fitted inhibition curve with a large enough effect; inconclusive = small, poorly fitted or top-dose-only effect; inactive = flat fitted curve, though single readings scatter.
System: HEK293
Experiment: Cytotoxic Profiling of Annotated Libraries Using Quantitative High-Throughput Screening (AID 1296008); note: nearly all actives have a fitted effect of over 60% in size
Conditions: Five cell lines viability, CellTiter-Glo ATP luminescence, 48-72 h; max response: active compounds read low
Procedure, shortened: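 Cells exposed to compounds for 48 or 72 hr at 37 degrees Celsius. Viability read as ATP-coupled luminescence with CellTiter-Glo after 10 min at room temperature.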
% is set by controls: 0 for no effect and ±100 for the full control effect; potency is the fitted concentration of half-maximal effect.

Question: For CC12CCC(OC3OC(CO)C(O)C(OC4OC(CO)C(O)C(O)C4O)C3O)CC1=CCC1C2CCC2(C)/C(=C3/COC(=O)C3)CCC12O (centres undefined), which max response is on record?
Answer: 0.267% (inactive)

Question: Which max response does the source give for CCCCNc1ncc2c(-c3ccc(F)cc3)nn(CC3CCC(N)CC3)c2n1 (centres undefined) here?
Answer: -110% (inactive)

Question: Which Potency does the source give for CC(C)(C(=O)NCC(F)(F)C(F)(F)F)C(=O)NC1C(=O)Nc2ccccc2-c2ccccc21 (centres undefined) here?
Answer: 5.8 µM (active)

Question: For CCCC(=O)NCCc1csc(-c2ccc(Cl)cc2)n1, which Potency is on record?
Answer: 16.4 µM (active)

Question: For CC(C)=C/C=C\[C@H](C)[C@H]1CC[C@]2(C)C[C@@H]3C(C)=CC(=O)C3/C(CO)=C\C[C@@H]12 (some centres undefined), which max response is on record?
Answer: -20.2% (inactive)

Question: With C=C(C)C(=O)OC1CC2(C)OC(=CC2=O)C(=C)CC2OC(=O)C(COC)C12 (centres undefined) as the molecule, how does the Potency read?
Answer: 7.18 µM (active)

Question: For CC1=C2C(O)C(=O)OC(c3ccoc3)C2(C)CCC1O (centres undefined), which max response is on record?
Answer: -2.84% (inactive)

Question: How did the max response turn out when C[C@@H]1O[C@@H](O[C@H]2[C@H](OC(=O)[C@]34CCC(C)(C)C[C@H]3C3=CCC5[C@@]6(C)C[C@H](O)[C@H](O[C@@H]7O[C@H](CO)[C@@H](O)[C@H](O)[C@H]7O)[C@@](C)(CO)C6[C@H](O)C[C@@]5(C)[C@]3(C)CC4)OC[C@H](O)[C@@H]2O)[C@H](O)[C@H](O)[C@H]1O[C@@H]1OC[C@@H](O)[C@H](O[C@@H]2OC[C@](O)(CO)[C@H]2O)[C@H]1O (some centres undefined) was run?
Answer: -1.81% (inactive)

Question: C=C[C@H]1[C@H](O[C@@H]2O[C@H](CO)[C@@H](O)[C@H](O)[C@H]2O)OC=C(C(=O)OC)[C@H]1CCOC(=O)c1cc(O)c(O)c(O)c1 was tested. Which max response did it give?
Answer: 0.889% (inactive)

— PubChem BioAssay (NCATS)
